Screening results from PubChem.
Sampled rows, rich in hits. Any-hit rate of the full collection: about 11%.
ALDH1A1 inh – blocks purified human ALDH1A1 activity. P00352. Purified ALDH1A1, NADH fluorescence, propionaldehyde substrate. Potency, µM (top dose mostly 75.3 µM), for inactives: at the top dose activity, negative = inhibition, most hits filed as inhibitors. hit rate 7.3% among 220,000. AID 1030;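 also: potency is read from the fitted curve at half-maximal effect; plate controls were no enzyme wells and a reference inhibitor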
Target sequence (P00352 whole entry, looked up): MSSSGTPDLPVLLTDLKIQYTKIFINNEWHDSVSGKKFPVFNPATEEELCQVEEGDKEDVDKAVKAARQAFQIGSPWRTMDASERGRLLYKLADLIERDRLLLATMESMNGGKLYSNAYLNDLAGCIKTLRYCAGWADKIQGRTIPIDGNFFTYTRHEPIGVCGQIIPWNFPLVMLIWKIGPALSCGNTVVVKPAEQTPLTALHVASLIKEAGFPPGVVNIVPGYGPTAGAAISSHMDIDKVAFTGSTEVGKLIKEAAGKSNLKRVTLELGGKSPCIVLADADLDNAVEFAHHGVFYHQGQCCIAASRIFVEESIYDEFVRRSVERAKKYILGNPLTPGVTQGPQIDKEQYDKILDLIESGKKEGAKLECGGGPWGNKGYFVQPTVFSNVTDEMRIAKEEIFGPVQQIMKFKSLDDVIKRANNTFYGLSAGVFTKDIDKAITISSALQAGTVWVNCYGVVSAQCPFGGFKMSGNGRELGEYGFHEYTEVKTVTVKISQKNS
PNC assembly inh – blocks assembly of the perinucleolar compartment; hit rate 3.1% among 140,000; PC3M PTB-GFP, PNC prevalence imaging, 16 h; hits give low values; activity change (PNC), negative = inhibition, % at 10 µM;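 active = readout at or below -70, meaning at least 70% loss of cells showing the perinucleolar compartment, a nuclear body marking cancer cells; inconclusive = readout between -30 and a set limit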;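 also: plate controls were DMSO wells for no effect and camptothecin positive control wells for full effect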
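PC3M cells stably expressing PTB-GFP, 750–1000 cells/well, treated 16 h at 37 °C with compound (23 nl of library stock), in duplicate. After paraformaldehyde fixation and Hoechst stain, imaged at 20x; PNC prevalence scored by image analysis.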
HPGD inh – inhibitors of human 15-hydroxyprostaglandin dehydrogenase (HPGD). P15428. purified HPGD, NADH fluorescence kinetic, PGE2 substrate. Potency, µM, for the others: at the top dose activity change, negative = inhibition, actives largely listed as inhibitors. hit rate 4.3% among 150,000; also: potency is read from the fitted curve at half-maximal effect
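20 nM HPGD preincubated 15 min at room temperature with compound in 50 mM Tris-HCl pH 8, 0.01% Tween 20. Started with 1 mM NAD+ and 30 uM prostaglandin E2; NADH fluorescence (360/450 nm) read 5 times over 30-s intervals, last minus first.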
Numbers without * were called inactive; ? = inconclusive; . = no result given; ! = not active in a repeat; [ ] = another dose, or the depositor's remark. Unless noted, calls follow the shape of the dose curve; as a rule, active = well fitted inhibition curve with a large enough effect (not every such curve was filed as active); inconclusive = small, poorly fitted or top-dose-only effect, or another doubt; inactive = no such curve, though single readings can be large or run the other way. Unless noted, % is scaled to controls: 0 for no effect and ±100 for the full control effect.

SMILES	ALDH1A1 inh	PNC assembly inh	HPGD inh
CCOc1ccc(NC(=S)N(CCN2CCOCC2)Cc2ccc3c(c2)CCCN3CC)cc1	12.6µM*	.	.
COc1cccc(-n2c(CN3CCN(c4ccccc4)CC3)nc3ccc([N+](=O)[O-])cc3c2=O)c1	28.2µM*	26.2	-12.7%
COc1ccc(COC(=O)N/N=C2/C[C@@H](O)[C@@H](O)[C@@H]3[C@@H]4C(=O)N(Cc5ccc6c(c5)OCO6)C(=O)[C@H]4CC[C@@H]23)cc1	-9.7%[13.5 µM]	.	.
CSc1nc(N)c2ncn([C@@H]3O[C@H](COP(=O)(O)OP(=O)(O)OP(=O)(O)O)[C@@H](O)[C@H]3O)c2n1	7.3%	.	.
Clc1nc(Cl)nc(N(c2ccccc2)c2ccccc2)n1	?	40.9	-8.7%
CCCCNC(=O)N(c1c(N)n(Cc2ccccc2)c(=O)[nH]c1=O)C1CCCC1	0.7%	.	.
Cc1ccccc1-n1c(SCC(=O)N2CCCC2)nnc1-c1ccccn1	-18.2%	-14.7	?
C=CCNC(=S)Nc1ccc(Cl)cc1F	4.7%	.	.
COc1cccc(CNC(=O)c2cc3oc4ccccc4c3n2C)c1OC	?	-106.1*	?
CCCNC(=O)OC[C@@H]1O[C@H](CCO/N=C(\C)CCN2CCc3nc(-c4ccccc4)c(-c4ccccc4)cc3C2)C=C[C@@H]1Oc1ccc(OC)cc1	1.9%[13.5 µM]	.	.
CC1CC1C(=O)Nc1nc(-c2ccccn2)cs1 (configuration not stated)	10µM*	23.6	14.1µM*
COC(=O)CCN(C1CCCCC1)S(=O)(=O)c1ccc(S(=O)(=O)N2CCCCC2)cc1	1.78µM*	-27.7	-15.0%
OC(CN1CCN(Cc2ccccc2)CC1)c1ccccc1 (configuration not stated)	-9.6%	.	.
CCn1cc(C(=O)Nc2ccc(F)c(F)c2)cn1	-1.1%	-13.6	-6.5%
CCCCCCCCC1OC1CCCCCCCC(=O)O (configuration not stated)	11.3%	.	-4.2%
CC(C)[C@H](NS(=O)(=O)c1cccc(C(F)(F)F)c1)C(=O)OCC(N)=O	5.8%	.	.
CO[C@@H]1COC(=O)[C@@H](C)NC(=O)C/C=C\[C@@H](C)[C@H](NS(=O)(=O)c2ccc(C)cc2)COC(=O)[C@H](C)NC(=O)C/C=C\[C@H]1C	9.4%[13.5 µM]	.	.
O=C(NCc1cccnc1)c1ccc([N+](=O)[O-])o1	8.2%	.	.
Cc1ccc(-c2nnc(SCC(=O)NNC(=O)COc3cccc4ccccc34)n2C)cc1	2.0%	68.7	-8.2%
N#CCSc1nnc(COc2cccc3ccccc23)n1-c1ccccc1	?	-24.3	-25.5%
Cc1nn(-c2c(Cl)cc(Cl)cc2Cl)c(=O)c2ccccc12	-11.5%	-8.4	12.6µM*
CCC(c1nnnn1Cc1ccco1)N(Cc1cc2cc(C)cc(C)c2[nH]c1=O)CC1CCCO1 (configuration not stated)	12.6µM*	4.0	-14.8%
CC(c1ccccc1)C1C(C#N)=C(N)OC2=C1C(=O)CCC2 (configuration not stated)	14.2%	34.0	-15.4%
COc1ccccc1CNC(=O)CCCc1ccccc1	1.5%	?	?
COc1ccc(NC(=O)C(=O)NCCN2CCN(C(=O)c3cccs3)CC2)cc1	?	14.0	2.7%
SMILES	ALDH1A1 inh	PNC assembly inh	HPGD inh
CCOC(=O)c1cc(C)sc1NC(=O)CCC(=O)O	7.6%	27.7	-15.8%
Cc1ccc2ncnc(Oc3ncccc3NC(=O)C(C)(C)C)c2c1	4.9%	.	.
CC1(C)OC(=O)C(=CNc2ccccc2F)C(=O)O1	?	?	-7.1%
Nc1ncnc2c1ncn2[C@@H]1O[C@H](CO)[C@H](O)[C@H]1O	1.3%	.	-11.4%
Cn1c(=O)[nH]c(=O)c2c1nc(CN1CCN(c3cccc(Cl)c3)CC1)n2CCc1ccccc1	14.1µM*	?	-1.0%
N#CC1=C(N)C(C#N)(C#N)C(c2cccnc2)C2COCC=C12 (configuration not stated)	4.1%	13.0	28.2µM*
COc1cccc(CN(C)C(=O)c2cc(COc3ccc4ncccc4c3)on2)c1	0.6%	.	.
c1ccc(Cn2nc(-c3ccccc3)nc2-c2ccccc2)cc1	?	57.5	-8.9%
Cc1ccc(SCCC(=O)NC2CC2)cc1	5.5%	.	.
COc1ccc2[nH]c(=O)c(CN(CC3CCCO3)C(=S)Nc3ccccc3)cc2c1 (configuration not stated)	12.3%	.	.
COC(=O)c1ccc(C(NC(=O)OCc2ccccc2)/C(I)=C/[C@@H](C)C(=O)NCc2ccc(OC)c(O)c2)cc1 (some centres not stated)	-6.6%	.	-6.3%
Cc1sc(NC(=O)/C=C/C(=O)O)c(C(N)=O)c1-c1ccc(C(C)(C)C)cc1	12.6µM*	-12.6	25.1µM*
CC(=O)c1cccc(NC(=O)CN(C)Cc2ccc(OC(F)F)cc2)c1	11.2µM*	.	.
O=C(C[n+]1ccccc1)c1ccc(NC(=O)c2ccccc2)cc1	1.6%	.	.
COC(=O)CCS(=O)(=O)c1ccc(NC(C)=O)cc1	4.5%	-11.2	-13.1%
Cc1ccc(-n2nc(C(=O)O)nc2-c2ccccc2)cc1	2.7%	20.4	-6.4%
c1ccc(Nc2cccc(Nc3ccccc3)c2)cc1	?	14.0	7.8%
COCCNC(=O)NC(=O)CN1CCCc2ccccc21	2.8%	.	.
C=CCN(c1ccc(C(=O)NC(C)C)cc1)S(C)(=O)=O	1.7%	?	-14.7%
O=C(NC(=S)NCCN1CCOCC1)c1ccc(Cl)cc1	8.3%	?	-4.7%
COCCOC(=O)C1=C(C)Nc2cc(=O)[nH]c(=O)n2C1c1cccc([N+](=O)[O-])c1 (configuration not stated)	?	-109.0*	0.1%
Cc1cc(OCC(=O)Nc2ccc(F)c(F)c2)nc(C(C)C)n1	25.1µM*	24.2	-12.0%
Cc1cccc([C@H]2[C@@H]3C=CC(C)C[C@@H]3C(=O)N2Cc2ccccc2)c1 (some centres not stated)	?	.	-20.4%
O=C(NCc1cccs1)c1ccc(Cl)c(S(=O)(=O)N2CCCC2)c1	5.8%	.	.
O=C(COc1ccccc1-c1ccccc1)N/N=C/c1cccnc1	-1.5%	.	.
SMILES	ALDH1A1 inh	PNC assembly inh	HPGD inh
CCn1c(N)c(C(=O)NCCOC)sc1=S	25.1µM*	-0.4	?
COc1ccc(Nc2nnc(SCC(=O)/C=C3/N(C)c4ccccc4C3(C)C)s2)cc1	-11.7%	21.2	-9.0%
Cc1cccc(NC(=O)c2cc(NC(=O)C3CCCCC3C(=O)O)ccc2Cl)n1 (configuration not stated)	-12.5%	?	-10.8%
O=C1CC2c3ccccc3C1C1C(=O)N(CCO)C(=O)C21 (configuration not stated)	2.7%	.	.
COc1ccc(NC(=O)C(c2ccccc2)N(C)C(=O)c2ccc(=O)[nH]c2)cc1 (configuration not stated)	-7.9%	?	-11.6%
C=CCc1cccc(/C=N/NC(=O)C(C)Nc2ccc(C)cc2)c1O (configuration not stated)	-4.5%	68.4	-9.1%
COc1cc(N2CCCC2)c(OC)cc1/C=C1/NC(=S)NC1=O	6.3%	?	-5.4%
COc1ccc(NC(=S)N2CCN(c3ccc([N+](=O)[O-])cc3)CC2)cc1OC	3.6%	.	.
O=c1cc(-c2ccccc2)nc2nc(-c3ccco3)[nH]n12	?	-116.6*	-25.8%
O=C(CSc1nnc(-c2ccccn2)n1Cc1ccccc1)N1CCCC1	-11.0%	10.5	28.2µM*
CCC(CC)C(=O)Nc1c(C)n(C)n(-c2ccccc2)c1=O	-0.8%	25.3	-9.4%
COc1ccc(NCc2nnc(SCC(=O)Nc3cc(C(F)(F)F)ccc3Cl)o2)cc1	28.2µM*	-18.3	-14.0%
O=C(O)c1cc(N=Nc2ccc([N+](=O)[O-])cc2)ccc1O	22.4µM*!	.	-3.3%
CN(c1cccc(Cl)c1)S(=O)(=O)c1cccc(C(=O)Nc2ccc3c(c2)CCC3)c1	11.2µM*	?	-20.3%
